Results reported in the supplement of paper PMC6555819.

Columns and labels:
Test in all cases: PBM binding z-score (relative to random genomic background probes); higher = stronger binding; sequences stand for … in GC…GCGATTGACAGCGTAGAATGAAGG
[1] = system: FXR:RXRa (NR concentration 270 nM, RXRa partner concentration 90 nM)
Outline: (§1)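 Random background probes are the reference for binding z-scores. These scores derive from regression-normalized fluorescence on custom Agilent 4×180K protein-binding microarrays incubated 1 h with ligand-free nuclear receptor dimers. Binding was detected with antibodies against each partner (one per run).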

[2] = system: LXRa:RXRa (NR concentration 270 nM, RXRa partner concentration 90 nM)
Outline: as §1

[3] = system: LXRa homodimer (NR concentration 270 nM)
Outline: as §1

[4] = system: LXRb:RXRa (NR concentration 270 nM, RXRa partner concentration 90 nM)
Outline: as §1

[5] = system: LXRb homodimer (NR concentration 270 nM)
Outline: as §1

[6] = system: PPARa:RXRa (NR concentration 270 nM, RXRa partner concentration 90 nM)
Outline: as §1

[7] = system: PPARg:RXRa (NR concentration 180 nM, RXRa partner concentration 90 nM)
Outline: as §1

[8] = system: PPARg:RXRa 270nM:90nM, anti-RXR (NR concentration 270 nM, RXRa partner concentration 90 nM)
Outline: as §1

[9] = system: PPARg:RXRa 30nM:10nM, anti-RXR (NR concentration 30 nM, RXRa partner concentration 10 nM)
Outline: as §1

[10] = system: PPARg:RXRa 90nM:30nM, anti-RXR (NR concentration 90 nM, RXRa partner concentration 30 nM)
Outline: as §1

[11] = system: PPARg:RXRa DBDmut IVT, anti-RXR (DBD mutation: RXRa K156A/R161A, NR concentration 270 nM, RXRa partner concentration 90 nM)
Outline: as §1

[12] = system: PPARg:RXRa IVT, anti-PPARg (NR concentration 270 nM, RXRa partner concentration 90 nM)
Outline: as §1

[13] = system: PPARg DBDmut:RXRa IVT, anti-PPARg (DBD mutation: PPARg1 K132A/R137A, NR concentration 270 nM, RXRa partner concentration 90 nM)
Outline: as §1

[14] = system: PPARg DBDmut IVT, anti-PPARg (DBD mutation: PPARg1 K132A/R137A, NR concentration 270 nM)
Outline: as §1

[15] = system: PPARg homodimer (NR concentration 180 nM)
Outline: as §1

[16] = system: PXR:RXRa (NR concentration 270 nM, RXRa partner concentration 90 nM)
Outline: as §1

[17] = system: PXR homodimer (NR concentration 270 nM)
Outline: as §1

[18] = system: RARa:RXR (NR concentration 270 nM, RXRa partner concentration 90 nM)
Outline: as §1

[19] = system: RARa homodimer (NR concentration 270 nM)
Outline: as §1

[20] = system: RARb:RXRa (NR concentration 270 nM, RXRa partner concentration 90 nM)
Outline: as §1

| Sequence | PBM binding z-score [1] | PBM binding z-score [2] | PBM binding z-score [3] | PBM binding z-score [4] | PBM binding z-score [5] | PBM binding z-score [6] | PBM binding z-score [7] | PBM binding z-score [8] | PBM binding z-score [9] | PBM binding z-score [10] | PBM binding z-score [11] | PBM binding z-score [12] | PBM binding z-score [13] | PBM binding z-score [14] | PBM binding z-score [15] | PBM binding z-score [16] | PBM binding z-score [17] | PBM binding z-score [18] | PBM binding z-score [19] | PBM binding z-score [20] |
| --- | --- | --- | --- | --- | --- | --- | --- | --- | --- | --- | --- | --- | --- | --- | --- | --- | --- | --- | --- | --- |
| GCTAGCACGCCATTTGGGTCACTCAATGACGGGC | -0.103 | -0.15 | -0.585 | -0.179 | -1.07 | 1.13 | 0.747 | 0.379 | -0.294 | 0.152 | 0.446 | 1.27 | -1.77 | -1.29 | -0.0391 | 0.0907 | -0.533 | 0.592 | -0.962 | 0.997 |
| TCTATTAGTTGACTAGGGCAACCGAAACAGCGGA | 0.843 | 0.805 | -0.0763 | 0.429 | 0.447 | 1.45 | 0.971 | 2.37 | 3.68 | 3.07 | 3.04 | 3.38 | 0.37 | 0.987 | 1 | 0.491 | 0.269 | 0.566 | 0.68 | 0.994 |
| CCTCGGAGGACAGAAGGTCAGAACTGTCCGCTTT | 0.99 | 1.35 | 0.337 | 1.03 | -0.707 | 1.54 | -0.0634 | 0.635 | -0.743 | 0.0441 | 0.127 | -0.242 | -0.806 | -1.38 | 0.826 | 1.1 | 0.0205 | 1.7 | 0.442 | 2.85 |
| GCTTACGGGTCAGAGGTTATAGCATGAATAGAAT | 5.2 | 3.46 | 0.404 | 3.77 | 0.261 | 5.92 | 9.08 | 7.82 | 6.2 | 8.57 | 2.54 | 4.73 | 0.344 | 0.535 | 2.65 | 3.89 | 0.491 | 5.92 | 0.521 | 3.58 |
| TCTGCTAGGTCAACGATGATCAGCTAATCTGCTA | 3.12 | 1.96 | -0.355 | 1.52 | -0.366 | 3.32 | 2.74 | 2.86 | 2.03 | 2.38 | 4.26 | 4.06 | 0.35 | 0.888 | 0.451 | 0.896 | -0.713 | 1.77 | -0.998 | 3.99 |
| GCTGCTAGGTCTGGTTGGTCAGCTAACGGGTACG | -0.623 | -0.65 | -0.365 | -0.912 | -0.475 | -0.774 | -0.79 | -0.447 | -1.15 | -0.815 | -0.0168 | -0.444 | -1.29 | -0.941 | -0.461 | -0.762 | -0.661 | -0.909 | -0.893 | 0.00464 |
| CAAACTAAGTCAAGGTCAAAGTCGGTTTGTGCCA | 4.9 | 5.29 | 5.4 | 4.15 | 1.52 | 4.7 | 2.82 | 3.64 | 1.62 | 2.78 | 2.53 | 3.35 | 0.787 | 0.588 | 2.93 | 4.73 | 2.29 | 4.9 | 1.46 | 4.13 |
| CAGCCTAGGTCAGGGCCAGTCTAGGAGGAACGTT | 1.43 | 0.988 | -0.566 | 0.24 | -1.33 | 2 | 0.484 | 0.9 | -0.591 | 0.125 | 1.23 | 1.44 | -1.02 | -1.49 | 0.16 | 0.386 | -0.83 | 1.06 | -0.6 | 3.28 |
| AATACAGGGTCATCGTAGGGCAGAGTACGCACAG | 7.54 | 6.88 | 2.95 | 5.07 | 1.16 | 5.83 | 6.94 | 6.07 | 2.84 | 4.96 | 3.16 | 4.29 | 1.4 | 0.756 | 3.57 | 5.4 | 0.861 | 5.26 | 0.97 | 4.7 |
| ACTAGTTGGTCAGCTGAGGTCAAACACAATTCGG | 3.81 | 4.24 | 4.08 | 4.26 | 1 | 4.22 | 1.65 | 2.34 | 0.396 | 1.55 | 1.45 | 2.49 | 0.694 | 0.579 | 3.02 | 6.03 | 3.32 | 5.18 | 2.07 | 3.62 |
| CCAGACAGGTGAGAAGGTAAATCAGCCTCGATTA | 0.109 | 0.108 | -0.129 | 0.141 | -0.154 | 0.484 | 0.39 | 0.456 | 0.0319 | 0.15 | 0.792 | 0.856 | -0.421 | -0.384 | 0.684 | 0.0672 | -0.0292 | 0.359 | -0.00331 | 0.508 |
| ATCTCTAGGTAAAGTTCAGAGAAAGATCGATAGA | 1.31 | 1.89 | 1.72 | 1.3 | 0.639 | 2.4 | 3.54 | 4.66 | 2.76 | 4.68 | 2.15 | 2.79 | 1.18 | 0.787 | 2.17 | 2.04 | 1.86 | 1.25 | 1.48 | 2.51 |
| CCAGACAGGTGAGAAGGTAACTCACCCTCGATTA | -0.00684 | 0.259 | -0.0683 | 0.491 | -0.394 | 1.09 | 0.731 | 0.509 | -0.0353 | -0.0765 | 0.889 | 0.707 | -0.339 | -0.245 | 0.968 | 0.325 | 0.219 | 0.748 | 0.925 | 0.764 |
| CCTACTGGGCCACCAGGTCATTGATATCAACGTT | 1.25 | 1.07 | 0.943 | 1.56 | -0.0133 | 3.16 | 4.32 | 4.3 | 1.41 | 3.26 | 4.8 | 6.19 | -0.327 | -0.298 | 1.02 | 1.73 | 0.656 | 1.75 | 0.342 | 1.98 |
